High-throughput results deposited in PubChem BioAssay by University of Kansas High Throughput Screening Laboratory.
The list is not random: actives were taken first. Their share in the collection is about 3.6%.
mHTT CaM bind: inhibitors of human mutant huntingtin-calmodulin interaction; P42858; AlphaScreen His-mHTT/GST-CaM binding, luminescence; inhibition, % at 15 µM; 3.6% of 190,000 active; AID 1671202;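 note: 0% = both proteins with DMSO and 100% = one protein alone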
Pf apPOL inh: Pf-apPOL DNA polymerase inhibition; inhibition, % at 10 µM; 0.25% of 210,000 active; Recombinant Pf-apPOL, molecular beacon fluorescence, 1.5 h
* hit, by the source's call; . = not tested or not shown. Cut-off read from the data, not from the text of the source: active = inhibition above about 50%; inactive = the rest.

SMILES	mHTT CaM bind	Pf apPOL inh
O=C(Nc1ccccc1Br)c1cc(S(=O)(=O)NC2CCCCCC2)ccc1F	-20	-6
Cc1n[nH]c(C)c1Sc1ccccc1N=Cc1cc([N+](=O)[O-])ccc1O	5	-7
CCCNC(=O)C(=O)Nc1cccc(Cl)c1	-2	-1
O=S(=O)(c1ccc2[nH]c3c(c2c1)CCCCC3)N1CCCCC1	76*	-2
CCC(C(=O)N1CCc2c(c(-c3nnc(-c4ccccc4F)o3)nn2C)C1)c1ccccc1 (configuration not stated)	53*	-3
COc1ccc(N2CC(c3nnc(NC(=O)Cc4ccc(Cl)cc4)o3)CC2=O)cc1 (configuration not stated)	5	-1
O=C(CSc1nnnn1-c1ccccc1)N(c1ccccc1)c1ccccc1	-2	0
Cc1nc(C)c(-c2nnc(NC(=O)C3CC(=O)N(c4ccc(F)cc4)C3)o2)s1 (configuration not stated)	97*	-1
COc1ccc(C2SCCN2C(=O)c2ccccc2C(=O)O)cc1Br (configuration not stated)	5	0
CCCCC(=O)NC(c1cccc([N+](=O)[O-])c1)c1ccc2cccnc2c1O (configuration not stated)	100*	-7
O=C(O)c1ccc2c(c1)C1C=CCC1C(c1ccccc1[N+](=O)[O-])N2 (configuration not stated)	53*	-19
Cc1cc2c(cc1C)N[C@]1(C[C@H]3CCCC(=O)N4CC[C@@H](C1)[C@@H]34)C(=NCc1ccccc1)N2	34	2
CC(C)(C)N=C1Nc2ccccc2NC12CCCN(C(=O)Nc1ccc3c(c1)OCCO3)C2 (configuration not stated)	94*	1
COc1cc(C(=O)Nc2sc3c(c2C(=O)O)CCC(C)C3)cc(OC)c1OC (configuration not stated)	3	-3
CCOC(=O)Cc1csc(NC(=O)c2ncccn2)n1	84*	-16
Cc1cc(I)c2c(c1)C1C=CCC1C(C(=O)O)N2 (configuration not stated)	81*	-3
COc1ccc(-c2coc3c4c(ccc3c2=O)OCN(C2CC(C)(C)NC(C)(C)C2)C4)cc1OC	2	-5
CC1CC(=O)C2=C(C1)OC(N)=C(C#N)C2c1cccnc1 (configuration not stated)	1	-2
NS(=O)(=O)c1ccc(C23CC4CC(CC(C4)C2)C3)cc1	7	-5
CC(C)(C)C1=C(C#N)C(c2cccs2)C(C#N)=C(NC(=O)NC(=O)c2c(F)cccc2Cl)O1 (configuration not stated)	.	3
Nc1cc(Cl)c(Oc2cccc(Cl)c2Cl)cc1[N+](=O)[O-]	97*	-3
COCCCNC(=O)N1CCc2cn(CCOC)c3cccc(c23)C1	4	-1
C[C@@H](c1ccccc1)N1C[C@H](COCc2ccccc2)Oc2cc(N3CCC[C@H]3C(N)=O)ccc2S1(=O)=O	6	-6
Oc1cccc(C2c3cccn3CCCN2Cc2cc(Cl)ccc2O)c1 (configuration not stated)	100*	-2
O=[N+]([O-])c1cccc2c1NC(c1ccc(Br)cc1)C1CC=CC21 (configuration not stated)	82*	1
SMILES	mHTT CaM bind	Pf apPOL inh
COc1ccc(CNC(=O)[C@@H]2CC=C[C@@H]3CCN(Cc4ccccc4)C(=O)[C@@H]32)cc1	5	0
Cc1ccc(NC=CC(=O)c2ccc(Br)cc2)c(C)c1	-2	-1
Cc1ccc(-n2ccnc(NC(=O)c3cccc(F)c3)c2=O)cc1C	12	-1
CC(=O)Nc1nonc1N1C(=N)S/C(=C\c2ccc(-c3ccccc3F)o2)C1=O	15	0
COc1ccccc1N1CCN(c2ncnc3c2nc2n3CCCC2)CC1	4	-7
CC(=O)NC1=NN(C(C)=O)C(C)(c2ccc(-c3ccccc3)cc2)S1 (configuration not stated)	51*	-5
O=C(O)c1ccc(N2N=C(C(F)(F)F)/C(=C/c3ccc(-c4ccccc4[N+](=O)[O-])o3)C2=O)cc1	50*	2
C(=Cc1ccccc1)CN1CCN(c2c3c(nc4ncnn24)CCCC3)CC1	73*	-5
C[C@H](c1ccccc1)N1C[C@@H](COCc2ccccc2)Oc2cc(N3CC[C@H](N(C)C)C3)ccc2S1(=O)=O	-6	-4
O=C1C(N2CCOCC2)=CC(=NS(=O)(=O)c2ccccc2)c2ccccc21	72*	-6
O=C(C1CC1)N1CCCC1c1nc2cc(-c3ccc(F)cc3F)ccc2o1 (configuration not stated)	48	-5
CN(CC(=O)N1CCCC1)S(=O)(=O)c1ccc2[nH]c3c(c2c1)CCCC3	1	-1
COc1cccc(C2=NC3(CCN(C)CC3)NC(c3cc(Cl)ccc3O)C2)c1 (configuration not stated)	52*	-4
CNC(=O)Cc1ccc(Br)cc1	5	9
CC1(C)CC(=O)C2=C(C1)NC1=C(C(=O)c3ccccc31)C2c1ccc(Br)cc1 (configuration not stated)	60*	-11
CCN(CCC#N)c1ccc(N=Nc2ccc([N+](=O)[O-])cc2)cc1	53*	0
Cc1ccc(-c2ccc(CN3C(CC(C)C)C(=O)N(Cc4cn(Cc5ccco5)nn4)CCS3(=O)=O)cc2)cc1 (configuration not stated)	38	-5
Cc1cccc(NC(c2cccc([N+](=O)[O-])c2)c2ccc3ccc(C)nc3c2O)n1 (configuration not stated)	70*	-10
Nc1ccc2nc(-c3ccccc3-c3nc4ccc(N)cc4[nH]3)[nH]c2c1	41	1
CSc1ccc(Cc2nnc(NC(=O)c3cc(C)oc3C)o2)cc1	48	-4
COc1ccc(-c2nnc(NC(=O)c3ccc(S(=O)(=O)N4CCCCCC4)cc3)o2)cc1	8	0
COc1cc(C=Nn2c(C)n[nH]c2=S)cc(OC)c1OC	.	11
CCN(C(=O)C1CCc2nc(N3CCN(C(=O)C(C)C)CC3)sc2C1)c1ccccc1 (configuration not stated)	17	0
O=S(=O)(Nc1ccc(F)cc1)c1cccnc1Nc1cccc(Cl)c1	93*	6
O=C(NCCOc1ccc(-c2ccccn2)nn1)c1cc(Cl)ccc1Cl	100*	3
SMILES	mHTT CaM bind	Pf apPOL inh
COc1ccc(C2N=C(c3ccc4c(c3)OCO4)CC(c3ccccc3O)N2)cc1 (configuration not stated)	18	-5
OC(CNCCc1ccccc1)c1ccccc1 (configuration not stated)	-2	-6
CCN(CC)S(=O)(=O)c1ccc(-c2csc(=Nc3ccc(F)cc3)n2CCCO)cc1	51*	-2
O=C(C=Cc1ccccc1)NCCC(O)c1ccoc1 (configuration not stated)	0	-3
CC1CN=C2C=C(N3CCN(C(=O)NCCc4ccccc4)CC3)N=CN21 (configuration not stated)	-5	-5
Cc1cc(CN2C(=O)c3ccccc3C2=O)cc(N2CCOCC2)c1	4	-4
O=C1OC(c2ccco2)=N/C1=C/c1cccc(Cl)c1	3	0
CCOc1ccc(CN2CCc3nc(Nc4ccccc4)ncc3C2)cc1OC	-6	-2
Cc1ccc(C2=N/C(=C\C=C\c3ccccc3)C(=O)O2)cc1	6	3
CCOc1ccc(CN2CCc3nc(N4CCCC4)ncc3C2)cc1OCC	0	3
Nc1c(C(=O)Nc2ccc(Cl)cc2Cl)sc2[nH]c(=O)c(C(=O)O)cc12	7	6
O=C(Nc1ccno1)Nc1ccc(Cl)cc1Cl	.	-15
